Structures are written as SMILES. Records with an inconclusive call do not appear. The source made the active and inactive calls. Unless noted, calls come from the whole dose curve; as a rule, active = well fitted curve in the direction sought with a large enough effect; inconclusive = small, poorly fitted or top-dose-only effect, or another doubt; inactive = no such curve, though single readings can be large; an effect the other way counts as inactive or inconclusive.

Test [1] concerns the target Phenylethanolamine N-methyltransferase (Homo sapiens) (UniProt P11086). Put plainly: Confirmatory Screen for Target Class Profiling of Small Molecule Inhibitors of Methyltransferases (AID 1745852). To be noted: MTase-Glo luminescence, SAH detection, recombinant enzyme; measured here: PNMT max response; stronger effect = lower value.
Test [2] can be described thus: Primary qHTS for small molecule stabilizers of the endoplasmic reticulum resident proteome: Secreted ER Calcium Modulated Protein (SERCaMP) assay (AID 1508630). Note: % is set by controls: 0 for no effect and ±100 for the full control effect. To be noted: SH-SY5Y GLuc-SERCaMP (Gaussia luciferase released on ER calcium loss) secretion, thapsigargin, luminescence; series mostly up to 38.4 µM. The method in brief: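 The SH-SY5Y reporter protocol was run at 3 concentrations up to 38.3 uM (primary) or 11 concentrations (follow-up): 16 h compound, 100 nM thapsigargin for 4 h, then extracellular luciferase luminescence.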
On the technique in general: Quantitative high-throughput screening tests each substance at several concentrations.

Test [3] addresses Cytochrome P450 2C19 (Homo sapiens) (UniProt P33261). Put plainly: qHTS Assay for Inhibitors and Substrates of Cytochrome P450 2C19 (AID 899). Note: nearly all actives have a fitted effect of over 60% in size. Note: potency is the fitted concentration of half-maximal effect. To be noted: recombinant CYP2C19, luciferin-H EGE luminescence; series mostly up to 57.1 µM. In short, it runs like this:
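Human CYP2C19 (5nM) with Luciferin-H EGE at 10uM (its KM) in 50mM KPO4 was preincubated with compound for 10 min at 37C. NADPH regeneration started a 60 min 37C reaction. Luciferin was read by luminescence, normalized to 57uM ketoconazole.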

The target in test [4] is Cytochrome P450 3A4 (Homo sapiens) (UniProt P08684). The test is described as follows: qHTS Assay for Inhibitors and Substrates of Cytochrome P450 3A4 (AID 884). For activity change, negative = inhibition: % is set by controls: 0 for no effect and ±100 for the full control effect. Note: nearly all actives have a fitted effect of over 50% in size. Note: potency is the fitted concentration of half-maximal effect. To be noted: recombinant CYP3A4, Luciferin-PPXE luminescence; series mostly up to 57.1 µM. The method in brief:
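Luminescent readout of luciferin produced by CYP3A4 (20 nM) dealkylation of Luciferin-PPXE, 25 uM (its KM). NADPH-driven reaction ran 60 min at RT after 10 min compound preincubation; data scaled to 57 uM ketoconazole as 100% inhibition.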

Test [5] is described as follows: Confirmation and Secondary Assay for Modulators of Hemoglobin Beta Chain Splicing at IVS2 654 locus (AID 910). Note: % of control where 0% means no effect. To be noted: HeLa EGFP-654 splicing reporter, GFP fluorescence, 48 h; series mostly up to 38.3 µM. In short, it runs like this:
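HeLa cells stably carrying EGFP interrupted by mutant beta-globin IVS2-654 intron (CMV-driven) were treated with compound for 2 days at 37C; corrected splicing was scored as total peak GFP intensity per well (488 nm excitation, 500-520 nm emission).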

Test [6] can be described thus: Confirmation and Secondary Assay for Modulators of Hemoglobin Beta Chain Splicing at IVS2 705 locus (AID 930).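 Note: HeLa cells stably expressing the EGFP-705 splicing reporter; GFP fluorescence per well restored by corrected splicing of the IVS2-705 intron in EGFP; % of control where 0% means no effect.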 To be noted: HeLa EGFP-705 splicing reporter, GFP fluorescence, 48 h; series mostly up to 38.3 µM. The method in brief: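 Read-out: total peak GFP fluorescence per well (488 nm excitation, 500-520 nm emission) by laser-scanning cytometry. Cells: HeLa EGFP-705 splicing reporter, 2 days compound exposure in Optimem/2% FCS.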

Test [7] is described as follows: qHTS assay for small molecule agonists of the antioxidant response element (ARE) signaling pathway measured by Nrf2-dependant transcriptional activity (AID 720636; active = well fitted curve in the direction sought with a large enough effect in the repeat runs; an effect the other way counts as inactive or inconclusive;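 note: HepG2 cells with an ARE-driven luciferase reporter; % of control where 0% means no effect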). To be noted: ARE-luc HepG2, Nrf2 luciferase reporter, 16 h; series mostly up to 92.4 µM. The method in brief:
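HepG2 ARE-luc reporter line, 1% dialyzed FBS; 6 hr attachment at 37 C, compound pinned in, 16 hr at 37 C/5% CO2; ONE-Glo, 30 min RT, luminescence read.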

Test [8] addresses Rap guanine nucleotide exchange factor 3 (Homo sapiens) (UniProt O95398). Put plainly: Confirmatory qHTS for antagonist of cAMP-regulated guanine nucleotide exchange factor 3 (EPAC1) (AID 1645880).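 Note: plate controls were DMSO only for no effect and full effect of the ATA control for full effect; nearly all actives have a fitted effect of over 55% in size.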 To be noted: EPAC1 Rap1B-BODIPY-GDP exchange, fluorescence; series mostly up to 115 µM. The method in brief:
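Released BODIPY-GDP fluoresces less than Rap1-bound BODIPY-GDP; the signal is followed at 480/540 nm at 5-min intervals over 30 min, after 5 min at room temperature. Reactions contain 100 nM EPAC1, 250 nM RAP1B-BODIPY-GDP and 50 uM GDP; results are normalized to ATA and DMSO.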

Test [9] has the same target. Put plainly: Confirmatory qHTS for agonist of cAMP-regulated guanine nucleotide exchange factor 3 (EPAC1) (AID 1645881).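 Note: EPAC1 catalysed release of BODIPY-GDP from Rap1B seen as fluorescence loss; nearly all actives have a fitted effect of over 75% in size.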 To be noted: EPAC1 Rap1B BODIPY-GDP exchange fluorescence, 100% = cAMP control response; series mostly up to 154 µM.
The target in test [10] is Rap guanine nucleotide exchange factor 4 (Homo sapiens) (UniProt Q8WZA2). The test is described as follows: Confirmatory qHTS for agonist of cAMP-regulated guanine nucleotide exchange factor 4 (EPAC2) (AID 1645884). Note: % is set by controls: 0 for no effect and ±100 for the full control effect; nearly all actives have a fitted effect of over 65% in size. To be noted: EPAC2 GEF activity, Rap1B-BODIPY-GDP fluorescence, percent relative to cAMP agonist control; series mostly up to 154 µM.
Test [11] has the same target. Put plainly: Confirmatory qHTS for antagonist of cAMP-regulated guanine nucleotide exchange factor 4 (EPAC2) (AID 1645885). Note: % is set by controls: 0 for no effect and ±100 for the full control effect; nearly all actives have a fitted effect of over 25% in size. To be noted: EPAC2 Rap1B-BODIPY-GDP exchange fluorescence, biochemical; series mostly up to 114 µM.
Test [12] addresses Rap guanine nucleotide exchange factor 3 (Homo sapiens) (UniProt O95398). The test is described as follows: Counterscreen qHTS for antagonist of cAMP-regulated guanine nucleotide exchange factor 3 (EPAC1) (AID 1645888). Note: % of control where 0% means no effect. To be noted: Rap1B-BODIPY-GDP nucleotide exchange, fluorescence; series mostly up to 30.8 µM. In short, it runs like this: (§1)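 Measured: fluorescence of BODIPY-GDP bound to Rap1B, which falls as exchange proceeds. Conditions include 50 uM competing GDP, 5 and 30 min reads, and a later cAMP challenge for antagonist detection.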

Test [13] shares this target. Put plainly: Counterscreen qHTS for agonist of cAMP-regulated guanine nucleotide exchange factor 3 (EPAC1) (AID 1645889). Note: % of control where 0% means no effect; nearly all actives have a fitted effect of over 40% in size. To be noted: EPAC1 Rap1B-BODIPY-GDP exchange, fluorescence; series mostly up to 154 µM. In short, it runs like this: as §1
For orientation: Counterscreens check selectivity or assay interference.

Test [14] in a line: qHTS Assay for Identification of Small Molecule Antagonists for NFkB Signaling Pathway (AID 895; active = well fitted inhibition curve with a large enough effect in the signal ratio, with a control signal flat, not every such curve was filed as active; the % refers to the signal ratio; note: potency is the fitted concentration of half-maximal effect; for activity change, negative = inhibition: % is set by controls: 0 for no effect and ±100 for the full control effect). To be noted: NFkB beta-lactamase reporter cells, FRET ratio 460/530, stimulated with 10 pM TNF alpha; series mostly up to 38.3 µM. In short, it runs like this: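 NFkB-bla ME-180 cervical carcinoma cells with beta-lactamase reporter under NFkB response element; compounds added, then TNF alpha at 10 pM final (EC50), 5 h at 37 C. LiveBLAzer substrate 2 h, room temperature; emission 460/530 nm at 405 nm excitation.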

Test [15] in a line: qHTS Assay for Identification of Small Molecule Antagonists for Thrombopoietin (TPO) Signaling Pathway (AID 918). Note: potency is the fitted concentration of half-maximal effect; nearly all actives have a fitted effect of over 60% in size. To be noted: TPO-dependent cell signaling reporter, antagonist mode. The method in brief:
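Luminescence read-out: GPIIb-promoter luciferase in Ba/F3 cells carrying human TPO receptor. Compounds added with 26 pM TPO (EC50), 24 hrs, 37 C, 5% CO2; cells deprived of IL-3 overnight beforehand. Inhibition of signal scored.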

Test [16] has as its target Pyruvate kinase (Leishmania mexicana) (UniProt Q27686). Put plainly: qHTS Validation Assay for Activators of Leishmania Mexicana Pyruvate Kinase (AID 959). To be noted: purified L. mexicana pyruvate kinase, enzyme activity; series mostly up to 57.5 µM. The method in brief: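 Luminescent ATP detection (PKLight) after a 1 h room-temperature reaction of 0.2 nM LmPYK E451W mutant with 0.5 mM PEP and 0.1 mM ADP at pH 7.2. Activity is normalized to DMSO-only control wells.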

The target of test [17] is Cytochrome P450 2C9 (Homo sapiens) (UniProt P11712). Put plainly: qHTS Assay for Inhibitors and Substrates of Cytochrome P450 2C9 (AID 883). Note: potency is the fitted concentration of half-maximal effect; nearly all actives have a fitted effect of over 60% in size. To be noted: recombinant CYP2C9, luciferin-H luminescence, 60 min; series mostly up to 57.1 µM. The method in brief: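 Human CYP2C9 (10nM) hydroxylated Luciferin-H (100uM, at its KM) to luciferin in 25mM KPO4. Compound was preincubated 10 min at 37C, then NADPH regeneration started a 60 min reaction at 37C. Luminescence was read after detection reagent, normalized to 57uM sulphaphenazole.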

The target in test [18] is Cytochrome P450 2D6 (Homo sapiens) (UniProt P10635). The test is described as follows: qHTS Assay for Inhibitors and Substrates of Cytochrome P450 2D6 (AID 891).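 Note: luciferin methyl ether substrate demethylated by CYP2D6 with NADPH regeneration; % is set by controls: 0 for no effect and ±100 for the full control effect; nearly all actives have a fitted effect of over 60% in size.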 To be noted: recombinant CYP2D6, luciferin-ME EGE luminescence; series mostly up to 57.1 µM. The method in brief: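 Luminescent read-out of luciferin formed by 5 nM human CYP2D6 demethylating 30 uM Luciferin-ME EGE (Km level) over 60 min at room temperature after NADPH regeneration addition. Data normalized to full inhibition by 1.43 uM quinidine.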

The target of test [19] is Pyruvate kinase PKM (Homo sapiens) (UniProt P14618). Put plainly: qHTS Assay for Inhibitors of Human Muscle Pyruvate Kinase (AID 958). To be noted: purified human PKM enzyme activity. In short, it runs like this:
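Luminescence from a luciferase ATP-detection/stop reagent reported PKM2 activity. Reactions contained 0.1 nM purified human enzyme, 0.5 mM PEP, 0.1 mM ADP and 7 mM MgCl2 at pH 7.2, run 1 h at RT.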

Test [20] concerns the target DNA dC->dU-editing enzyme APOBEC-3G (Homo sapiens) (UniProt Q9HC16). The test is described as follows: qHTS for inhibitors of Vif-A3G interactions: Validation (AID 588379). Note: 0% is about no effect. To be noted: Vif-A3G protein interaction assay; series mostly up to 46.1 µM. The method in brief: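 Yellow fluorescence (Ex 488, Em 500-530) of Vif-coexpressing HeLa A3G-eYFP cells, scanned by Acumen cytometer, reports blocked A3G degradation. Cells plated at 700/well overnight at 37 deg C before compound addition, then a further overnight compound incubation at 37 deg C.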

Sequence of Phenylethanolamine N-methyltransferase (Homo sapiens) (P11086 whole entry, looked up): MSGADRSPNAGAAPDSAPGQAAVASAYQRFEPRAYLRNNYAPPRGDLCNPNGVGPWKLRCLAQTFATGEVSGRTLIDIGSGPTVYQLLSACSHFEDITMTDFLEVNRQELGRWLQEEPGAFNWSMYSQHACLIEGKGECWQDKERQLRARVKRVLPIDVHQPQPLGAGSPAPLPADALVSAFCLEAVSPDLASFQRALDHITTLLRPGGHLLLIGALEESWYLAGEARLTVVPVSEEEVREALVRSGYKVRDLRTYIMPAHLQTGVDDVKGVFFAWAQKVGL
Sequence of Cytochrome P450 3A4 (Homo sapiens) (P08684 whole entry, looked up): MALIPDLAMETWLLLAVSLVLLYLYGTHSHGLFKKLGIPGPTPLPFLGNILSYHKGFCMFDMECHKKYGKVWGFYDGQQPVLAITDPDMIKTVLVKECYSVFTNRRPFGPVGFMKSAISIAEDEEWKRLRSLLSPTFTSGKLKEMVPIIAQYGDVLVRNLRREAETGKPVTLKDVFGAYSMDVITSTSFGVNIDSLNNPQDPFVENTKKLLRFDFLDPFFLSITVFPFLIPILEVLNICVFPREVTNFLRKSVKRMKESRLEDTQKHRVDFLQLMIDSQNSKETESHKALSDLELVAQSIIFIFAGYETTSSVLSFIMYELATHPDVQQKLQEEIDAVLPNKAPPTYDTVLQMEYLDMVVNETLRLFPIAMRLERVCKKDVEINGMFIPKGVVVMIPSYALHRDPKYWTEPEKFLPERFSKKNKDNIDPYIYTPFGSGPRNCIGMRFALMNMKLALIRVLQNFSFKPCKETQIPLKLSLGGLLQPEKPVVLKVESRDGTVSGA
Sequence of Cytochrome P450 2C9 (Homo sapiens) (P11712 whole entry, looked up): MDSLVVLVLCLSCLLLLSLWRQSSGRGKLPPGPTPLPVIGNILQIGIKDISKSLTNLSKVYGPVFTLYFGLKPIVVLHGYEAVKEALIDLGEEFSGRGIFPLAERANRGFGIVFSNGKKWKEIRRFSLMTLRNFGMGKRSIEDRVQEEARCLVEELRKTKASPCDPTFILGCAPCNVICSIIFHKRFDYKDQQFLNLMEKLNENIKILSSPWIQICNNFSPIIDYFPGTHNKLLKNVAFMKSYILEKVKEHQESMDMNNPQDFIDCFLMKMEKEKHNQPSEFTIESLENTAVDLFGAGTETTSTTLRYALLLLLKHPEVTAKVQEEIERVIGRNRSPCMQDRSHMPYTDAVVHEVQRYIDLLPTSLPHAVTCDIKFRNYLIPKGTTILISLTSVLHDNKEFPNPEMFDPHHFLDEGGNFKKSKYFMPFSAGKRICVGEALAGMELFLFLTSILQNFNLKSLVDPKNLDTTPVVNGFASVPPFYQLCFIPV
Sequence of Rap guanine nucleotide exchange factor 3 (Homo sapiens) (O95398 whole entry, looked up): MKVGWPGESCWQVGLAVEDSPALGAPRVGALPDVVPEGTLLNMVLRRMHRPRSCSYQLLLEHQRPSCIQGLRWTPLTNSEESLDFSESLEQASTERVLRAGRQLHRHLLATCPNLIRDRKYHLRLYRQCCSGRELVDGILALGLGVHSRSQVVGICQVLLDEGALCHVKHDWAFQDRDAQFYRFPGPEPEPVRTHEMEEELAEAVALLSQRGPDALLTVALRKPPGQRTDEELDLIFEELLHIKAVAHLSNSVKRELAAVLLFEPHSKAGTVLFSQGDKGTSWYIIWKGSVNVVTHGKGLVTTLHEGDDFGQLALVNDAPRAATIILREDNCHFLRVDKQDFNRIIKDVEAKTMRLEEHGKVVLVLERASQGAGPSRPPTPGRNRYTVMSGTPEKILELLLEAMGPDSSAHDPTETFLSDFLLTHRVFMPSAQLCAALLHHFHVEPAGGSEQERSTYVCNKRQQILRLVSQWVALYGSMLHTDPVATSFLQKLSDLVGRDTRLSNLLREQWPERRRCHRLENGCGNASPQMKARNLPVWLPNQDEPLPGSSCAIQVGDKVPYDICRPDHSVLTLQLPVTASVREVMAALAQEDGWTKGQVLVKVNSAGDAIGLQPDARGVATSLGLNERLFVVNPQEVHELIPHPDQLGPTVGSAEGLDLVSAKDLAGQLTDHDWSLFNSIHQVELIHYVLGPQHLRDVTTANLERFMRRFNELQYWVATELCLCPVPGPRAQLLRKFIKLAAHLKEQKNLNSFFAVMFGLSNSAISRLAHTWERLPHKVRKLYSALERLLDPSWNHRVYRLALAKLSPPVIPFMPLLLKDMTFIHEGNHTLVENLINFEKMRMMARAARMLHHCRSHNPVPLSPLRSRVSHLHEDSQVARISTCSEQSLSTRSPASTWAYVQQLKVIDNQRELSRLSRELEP
Sequence of Cytochrome P450 2C19 (Homo sapiens) (P33261 whole entry, looked up): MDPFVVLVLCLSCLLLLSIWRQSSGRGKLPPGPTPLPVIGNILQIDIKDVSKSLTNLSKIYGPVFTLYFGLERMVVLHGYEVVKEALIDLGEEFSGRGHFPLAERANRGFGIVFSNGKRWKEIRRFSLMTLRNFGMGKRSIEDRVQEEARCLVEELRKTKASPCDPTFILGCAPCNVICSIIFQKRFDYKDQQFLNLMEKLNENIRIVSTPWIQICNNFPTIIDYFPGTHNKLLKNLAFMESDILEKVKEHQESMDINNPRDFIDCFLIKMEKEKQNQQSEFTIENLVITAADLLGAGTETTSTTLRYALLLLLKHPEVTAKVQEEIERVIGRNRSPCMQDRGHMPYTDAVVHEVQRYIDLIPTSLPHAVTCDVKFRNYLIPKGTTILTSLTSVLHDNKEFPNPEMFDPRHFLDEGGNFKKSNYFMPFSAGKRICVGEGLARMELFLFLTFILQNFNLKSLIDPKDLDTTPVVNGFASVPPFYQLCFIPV
Sequence of Rap guanine nucleotide exchange factor 4 (Homo sapiens) (Q8WZA2 whole entry, looked up): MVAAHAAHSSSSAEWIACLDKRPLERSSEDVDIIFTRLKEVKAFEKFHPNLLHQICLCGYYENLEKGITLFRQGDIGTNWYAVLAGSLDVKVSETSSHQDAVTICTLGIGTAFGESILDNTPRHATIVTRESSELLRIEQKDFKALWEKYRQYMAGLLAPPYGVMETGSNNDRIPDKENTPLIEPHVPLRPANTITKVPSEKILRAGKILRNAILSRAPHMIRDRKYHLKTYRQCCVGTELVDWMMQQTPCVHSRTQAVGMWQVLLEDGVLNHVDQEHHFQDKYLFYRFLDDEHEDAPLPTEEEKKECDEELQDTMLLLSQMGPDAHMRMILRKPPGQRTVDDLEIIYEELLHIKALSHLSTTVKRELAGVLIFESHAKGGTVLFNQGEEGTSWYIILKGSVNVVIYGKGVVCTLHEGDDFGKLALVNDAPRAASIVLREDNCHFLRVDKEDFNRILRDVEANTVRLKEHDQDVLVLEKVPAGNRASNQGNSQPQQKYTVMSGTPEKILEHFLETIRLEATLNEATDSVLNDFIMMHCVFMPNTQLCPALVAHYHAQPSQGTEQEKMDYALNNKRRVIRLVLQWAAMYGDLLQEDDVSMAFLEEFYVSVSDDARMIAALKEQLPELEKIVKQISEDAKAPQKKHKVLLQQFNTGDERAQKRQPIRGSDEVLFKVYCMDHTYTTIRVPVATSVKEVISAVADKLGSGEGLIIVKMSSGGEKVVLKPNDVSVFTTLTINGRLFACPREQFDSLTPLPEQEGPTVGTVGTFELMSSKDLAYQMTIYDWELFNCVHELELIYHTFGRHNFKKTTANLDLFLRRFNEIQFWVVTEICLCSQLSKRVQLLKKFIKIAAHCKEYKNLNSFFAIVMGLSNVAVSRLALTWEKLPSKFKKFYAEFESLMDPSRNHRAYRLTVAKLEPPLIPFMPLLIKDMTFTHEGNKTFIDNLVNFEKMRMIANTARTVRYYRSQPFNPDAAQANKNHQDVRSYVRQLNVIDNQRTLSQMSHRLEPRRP
Sequence of DNA dC->dU-editing enzyme APOBEC-3G (Homo sapiens) (Q9HC16 whole entry, looked up): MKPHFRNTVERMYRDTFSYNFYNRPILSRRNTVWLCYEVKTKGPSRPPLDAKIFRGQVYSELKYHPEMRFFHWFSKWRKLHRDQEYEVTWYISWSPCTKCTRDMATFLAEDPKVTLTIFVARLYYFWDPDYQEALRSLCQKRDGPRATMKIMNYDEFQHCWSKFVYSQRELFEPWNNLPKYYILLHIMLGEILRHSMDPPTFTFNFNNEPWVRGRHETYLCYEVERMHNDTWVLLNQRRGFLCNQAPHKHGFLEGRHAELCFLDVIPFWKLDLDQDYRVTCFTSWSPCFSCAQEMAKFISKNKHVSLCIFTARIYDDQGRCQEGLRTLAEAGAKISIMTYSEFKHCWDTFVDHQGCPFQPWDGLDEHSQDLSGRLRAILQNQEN
Sequence of Pyruvate kinase PKM (Homo sapiens) (P14618 whole entry, looked up): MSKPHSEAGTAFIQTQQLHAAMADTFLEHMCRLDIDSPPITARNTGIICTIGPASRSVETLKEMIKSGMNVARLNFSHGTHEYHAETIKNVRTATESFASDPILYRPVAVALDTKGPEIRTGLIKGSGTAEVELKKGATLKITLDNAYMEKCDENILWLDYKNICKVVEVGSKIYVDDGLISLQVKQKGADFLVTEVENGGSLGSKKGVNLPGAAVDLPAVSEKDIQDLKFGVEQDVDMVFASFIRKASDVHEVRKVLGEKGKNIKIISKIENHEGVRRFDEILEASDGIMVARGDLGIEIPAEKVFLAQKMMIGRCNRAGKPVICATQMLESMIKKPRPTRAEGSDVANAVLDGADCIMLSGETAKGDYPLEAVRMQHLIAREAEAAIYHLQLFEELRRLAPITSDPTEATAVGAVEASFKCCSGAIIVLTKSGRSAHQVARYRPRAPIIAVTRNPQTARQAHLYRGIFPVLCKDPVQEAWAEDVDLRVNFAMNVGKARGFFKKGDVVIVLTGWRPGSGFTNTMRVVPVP

As to `COc1cc2c(NC3CCN(C4CCCCC4)CC3)nc(N3CCCN(C(C)C)CC3)nc2cc1OCCCN1CCCCC1`, in [1], the activity is -1.48%.
Regarding `CC[C@@H](C)[C@H]1O[C@]2(CC[C@@H]1C)C[C@@H]1C[C@@H](C/C=C(\C)[C@@H](O[C@@H]3C[C@H](OC)[C@H](O[C@H]4C[C@H](OC)[C@@H](O)[C@H](C)O4)[C@H](C)O3)[C@@H](C)/C=C/C=C3\CO[C@@H]4[C@@H](O)C(C)=C[C@@H](C(=O)O1)[C@]34O)O2`, the Potency entry in test [2] was “inactive”.
For `O=C(/C=C/c1ccc(CN(CCO)CCc2c[nH]c3ccccc23)cc1)NO`, the activity in test [1] was -2.68%.
Still for that read-out and setting: with `O=C(/C=C/C#Cc1cccc(NS(=O)(=O)c2ccccc2)c1)NO` the figure was 1.13%.
Take `NCCC(=O)NCCc1cnc[nH]1`: in test [3], the Potency result was “inactive”.
As for `CN1C(=O)CCC1c1cccnc1` (centres undefined), the Potency entry in test [4] was “inactive”. Moreover, the outcome in [5] and in test [6] was “inactive” each time.
As to `N[C@H](Cc1ccc(O)c(O)c1)C(=O)O`, in test [7], the outcome is “inactive”.
Turning to `CN1C2CC(OC(=O)C(CO)c3ccccc3)CC1C1OC12` (centres undefined), the Potency result in test [8] is “inactive”. Also, the outcome in [9] and in [12] was “inactive” each time. The activation is 2.48% [at 17.1 µM] (inactive) in test [10] and 0.0134% [at 30.8 µM] (inactive) in [13]. In test [11], the activity change, negative = inhibition is -4.32% [at 12.7 µM] (inactive).
`CC(=O)NCCc1ccc(O)c(O)c1`: the Potency result in test [14] is “inactive”.
Take `NCCCCNS(=O)(=O)c1cccc2c(Cl)cccc12`: in test [15], the Potency is 10 µM (active).
Consider `CCSC(N)=Nc1ccc(C(F)(F)F)cc1`, for which, in [16], the outcome was “inactive”.
As to `COC(=O)c1c(-c2cc(OC)c(OC)c(OC)c2)c2ccc(OCc3ccccn3)cc2c(=O)n1-c1ccc(N)cc1`, the Potency in [17] was 3.98 µM (active); in test [4], 0.398 µM (active); in test [14], 3.16 µM (active).
Regarding `CCCC(=O)NCCc1c2n(c3ccc(OC)cc13)Cc1ccccc1-2`, the figures for the Potency in [17], in [4] and in [3] were 1.26 µM (active), 2.51 µM (active) and 0.398 µM (active), respectively.
As for `N=C1Sc2ccccc2C2=NCCCN12`, the Potency in test [17] is 0.794 µM (active); in [14], 2 µM (active); in [19], 7.94 µM (active). Moreover, the Potency entry in test [18] was “inactive”.
Consider `CN1C[C@H](C(=O)N[C@]2(C)O[C@@]3(O)C4CCCN4C(=O)[C@H](Cc4ccccc4)N3C2=O)C[C@@H]2c3cccc4[nH]cc(c34)C[C@H]21` (some centres undefined), for which, in test [20], the outcome was “inactive”.
